COUP-TFII inh – inhibitors of human COUP-TFII (NR2F2) | HEK293T NGFI-A luciferase reporter, luminescence | inhibition, % at 8.6 µM | actives 0.7% (n = 370,000) | P24468;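 active = inhibition above a per-plate cutoff, mean inhibition of test wells between control levels plus 3 SD, cut at about 38% in these data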;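 note: cells cotransfected with COUP-TFII expression vector driving the NGFI-A reporter; 0% = median of COUP-TF2 test wells and 100% = reporter-only cells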
Target sequence (P24468 whole entry, looked up): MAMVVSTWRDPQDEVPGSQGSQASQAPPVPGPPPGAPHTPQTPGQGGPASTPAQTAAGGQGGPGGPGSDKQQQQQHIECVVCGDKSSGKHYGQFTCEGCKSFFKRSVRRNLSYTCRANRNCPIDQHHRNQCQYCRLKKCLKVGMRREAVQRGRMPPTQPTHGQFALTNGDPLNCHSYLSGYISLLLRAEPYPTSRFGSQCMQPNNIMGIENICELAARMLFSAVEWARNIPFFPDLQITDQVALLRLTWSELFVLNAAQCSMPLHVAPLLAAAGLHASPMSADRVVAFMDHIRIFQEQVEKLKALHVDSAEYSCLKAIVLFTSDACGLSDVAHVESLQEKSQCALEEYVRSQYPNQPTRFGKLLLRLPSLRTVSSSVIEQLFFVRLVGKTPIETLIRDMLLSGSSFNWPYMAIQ
NCOA2 inhibitor – inhibits human steroid receptor coactivator 2; Q15596; HEK293 GAL4-SRC2 luciferase reporter, luminescence; inhibition, % at 9 µM; actives 0.17% (n = 370,000); AID 651957;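 active = inhibition above the mean inhibition of all tested compounds plus 3 SD, set per campaign, cut at about 52% in these data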;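 note: 0% = DMSO treated cells and 100% = cells given Gossypol at 36 µM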
LRH-1 inv ag – NR5A2 inverse agonism in reporter assay. O00482. HEK293T StAR-luciferase reporter, LRH-1 transfected, 24 h. inhibition, % at 3.6 µM. actives 0.13% (n = 360,000). AID 602396;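 active = inhibition above the mean inhibition of all tested compounds plus 3 SD, cut at about 73% in these data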;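 note: 0% = DMSO wells and 100% = reporter-only cells lacking LRH-1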
GalR3 antag – human GalR3 antagonism; O60755; HEK293 GalR3-CNG cAMP membrane potential fluorescence; galR3 body fused to GalR1 C-terminus; inhibition, % at 3 µM; actives 0.44% (n = 360,000);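 active = inhibition above the screen-wide average plus 3 SD, cut at about 13% in these data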;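 note: forskolin and galanin both at EC90 stimulate the cells; cAMP rise reported by CNG channel membrane potential dye signal; 0% = forskolin plus galanin with DMSO and 100% = forskolin alone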
NCOA3 inh – human NCOA3 inhibition. Q9Y6Q9. HEK293 GAL4-SRC3 luciferase reporter, luminescence. inhibition, % at 3.6 µM. actives 0.17% (n = 360,000). AID 588352;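 active = inhibition above a per-campaign cutoff, the mean of all compounds plus 3 SD, cut at about 60% in these data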;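 note: 0% = DMSO-treated cells and 100% = gossypol-treated cells at 36 µM; higher means less SRC3-driven luciferase light from the GAL4 reporter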
NCOA1 inh – inhibits human SRC1 coactivator | Q15788 | HEK293 GAL4-SRC1 luciferase reporter, luminescence | inhibition, % at 3.6 µM | actives 0.12% (n = 360,000);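 active = inhibition above the campaign mean plus 3 SD, with each screening campaign given its own cutoff, cut at about 60% in these data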;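 note: 0% = DMSO treated cells and 100% = gossypol at 36 µM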
Gal4-VP16 ctr – VP16 inhibition counter-screen for COUP-TFII; shares compounds with COUP-TFII inh; HEK293 Gal4-VP16 luciferase reporter, luminescence; inhibition, % at 8.5 µM; actives 25% (n = 2,500); AID 687007; in the data active = inhibition above about 13%
NR2F2 inh conf – confirmation of human COUP-TFII (NR2F2) inhibitors. actives 45% (n = 2,500). HEK293 NGFI-A luciferase reporter, luminescence. AID 687008. inhibition, % at 8.5 µM. shares compounds with COUP-TFII inh;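 active = mean inhibition over three repeats above a set limit taken from the earlier primary screen, cut at about 38% in these data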;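 note: 100% = cells given the luciferase reporter alone without the COUP-TF2 vector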
Starred values were filed as active, the others as inactive; / = no result given. The list is not random: actives were taken first. Their share in the collection is about 1.1%.

SMILES | COUP-TFII inh | NCOA2 inhibitor | LRH-1 inv ag | GalR3 antag | NCOA3 inh | NCOA1 inh | Gal4-VP16 ctr | NR2F2 inh conf
Cc1ncccc1C(=O)N1CCCC(c2cc(C(=O)Nc3ccc(C(C)(C)C)cc3)no2)C1 (stereo not drawn) | 40* | 6 | 19 | -6 | -3 | -1 | -11 | -5
CC(c1ccc(NC(=O)OC(C)(C)C)cc1)c1cn(C)c2ccccc12 (stereo not drawn) | -15 | -22 | / | / | / | / | / | /
CCC(=O)N1CCN(c2ccc(NC(=O)COc3ccccc3Cl)cc2)CC1 | 50* | 30 | 8 | -4 | 7 | 4 | 6 | 29
CC(=O)N[C@@H]1C[C@@H]2O[C@H](CO)CC[C@@H]2O[C@@H]1CCc1ccc(C#CC2(O)CCCC2)cc1 | -5 | -19 | / | / | / | / | / | /
COc1ccccc1C(=O)Nc1nc2ccccc2s1 | 91* | 86* | 66 | -11 | 74* | 71* | 78* | 97*
Cc1c(/C(O)=C2/C(=O)C(=O)N(CCN3CCOCC3)C2c2cccnc2)cnn1-c1ccccc1 (stereo not drawn) | -17 | -30 | 24 | -3 | 5 | 10 | / | /
CC1(C)CC(=O)C=C(Nc2ccccc2NC(=O)c2cccc(F)c2F)C1 | -12 | -9 | / | / | / | / | / | /
O=C(Nc1ccc(OCc2ccccc2Cl)cc1)c1cccnc1 | 38* | 67* | 16 | -10 | 21 | 24 | -4 | 11
O=C(CN1C(=O)C2(OCCCO2)c2ccccc21)NCc1ccc2ccccc2c1 | -10 | -4 | / | / | / | / | / | /
COc1ccc(/C=C2/CSC/C(=C/c3ccc(OC)c(OC)c3)C2=O)cc1OC | 73* | -10 | 64 | 3 | -5 | -23 | 57* | 97*
C[n+]1cc2c3c(ccc2c2ccc4cc5c(cc4c21)OCO5)OCO3 | 106* | 87* | / | -4 | / | / | 95* | 107*
COC(=O)Cc1ccc(NC(=O)c2ccc(C(C)(C)C)cc2)cc1 | 95* | 83* | 63 | 11 | 61 | 54 | 83* | 93*
CC(=O)Nc1ccc(C(=O)Nc2cccc(S(=O)(=O)N(C)c3ccccc3)c2)cc1 | 16 | 3 | 11 | -7 | -21 | -22 | / | /
CCCC(=O)NC(c1ccccc1)c1ccc2cccnc2c1O (stereo not drawn) | 9 | 34 | 11 | 3 | 26 | 19 | / | /
CCC(C)Nc1nc(C)nc2c1nnn2Cc1ccccc1 (stereo not drawn) | -1 | 1 | / | / | / | / | / | /
Cn1cc(/C=C/c2cc[n+](C)cc2)c2cc(F)ccc21 | / | / | 6 | / | 20 | 5 | / | /
Cc1cccc(OCC(=O)Nc2ccncc2)c1C | 39* | 11 | 46 | -9 | -10 | 3 | -8 | 32
C[C@@H]1CN([C@@H](C)COC(=O)C(C)(C)C)C(=O)c2cc(NC(=O)Nc3ccccc3)ccc2O[C@@H](C)CCCCO[C@H]1CN(C)S(=O)(=O)c1ccc(F)cc1 | -4 | / | / | / | / | / | / | /
CCCCCOc1ccc(/C(C)=N/NC2=NCCN2)cc1 | -9 | -14 | -9 | -10 | -4 | 2 | / | /
COC(=O)[C@H]1C[C@@]2(N3CCCCC3)c3ccccc3N(C(=O)OC(C)(C)C)[C@H]2N1C(=O)OC(C)(C)C | 5 | 25 | / | / | / | / | / | /
Cc1ccc(NC(=O)c2cc(C)n(-c3cccc(C)c3)c2C)cc1 | 38* | 13 | 30 | 2 | 14 | 22 | -98 | 38*
COc1ccc(C(=O)N2CCN(Cc3ccccc3C(F)(F)F)CC2)cc1 | 80* | 11 | 0 | -6 | -20 | -10 | -1 | 6
COC(=O)[C@]12C[C@H](CC(=O)NCCc3ccccc3OC)C(=O)N(Cc3cccc4ccccc34)C1=C[C@H](C1CCCC1)O[C@@H]2C | 8 | 15 | / | / | / | / | / | /
Clc1ccccc1C1=Nn2c(nnc2-c2ccncc2)SC1 | 40* | 54* | 31 | -2 | 66* | 58 | 6 | 28
